# In PubChem BioAssay AID492954 (National Center for Advancing Translational Sciences (NCATS), 2010):
# Several values for one entry are separate records, joined by “and”; a condition that tells them apart may be missing. Identical values can stand only once. Records with an inconclusive call do not appear. Activity calls are given as the source filed them. Calls follow the shape of the full dose curve.
# Assay: Mouse Th17 T cell differentiation assay for inhibitors of ROR gamma transcriptional activity
# Settings: mouse naive CD4 T cells Th17, IL17a-GFP flow cytometry; series mostly up to 20 µM
# Excerpt: NIH Molecular Libraries Probe Production Network [MLPCN] NIH Chemical Genomics Center [NCGC] MLPCN Grant: R03 DA026211-01 Assay Provider: Dan Littman, New York University Keywords: NIH Roadmap, MLPCN, MLI, MLSMR, qHTS, NCGC, qHTS, nuclear hormone receptor, retinoic acid-related orphan receptor, ROR gamma Assay Overview: The retinoic acid-related orphan receptor (ROR) gamma is a transcription factor that has a central role in the differentiation of Th17 cells, a subset of T helper cells that secrete the inflammatory cytokines IL-17a, IL-17f, and IL-22. Th17 cells have been implicated in graft versus host disease, autoimmune disease and asthma. ROR gamma is induced in naive T helper cells in the presence of TGF-beta combined with IL-6, IL-21, or IL-23, and thereafter directs the expression of the Th17 lineage cytokines. To confirm inhibition of ROR gamma, compounds were tested in a mouse Th17 T cell differentiation assay. Th17 differentiation was tracked by expression of a GFP reporter under the control of the endogenous IL-17a promoter using flow cytometry. Compounds that block ROR gamma activity prevent expression of the IL17a-GFP reporter.
# Assay Protocol Summary: Cells from lymph nodes and spleens derived from six to eight week old IL17a-GFP mice (Biocytogen LLC) were used for T cell purification. B220- cells were isolated on an autoMACS Pro with bead depletion of B220+ cells (Miltenyi). Naive CD4+ T cell were further purified as TCRb+CD8- DAPI- CD19- CD4+CD25- CD62L+CD44low/Int by cell sorting on a FACSAria (BD). Cells were cultivated in an incubator at 37 C and 5% CO2 in RPMI 1640 medium (Invitrogen) supplemented with 10% (vol/vol) heat-inactivated FBS (Hyclone), penicillin-streptomycin, 2 mM glutamine and 0.1 mM nonessential amino acids. Cells were seeded on day 0 at a density of 0.4x10^5 cells per ml in 96-well plates coated with anti-CD3e (5 ug/ml) and anti-CD28 (10 ug/ml). Cells were cultured for 4-5 days in Th17 (TGFb (0.3 ng/ml), IL6 (20 ng/ml), anti-IFN-g, and anti-IL-4) condition. At day 1, compounds dissolved in DMSO were added. GFP expression was assayed on day 4 or 5 with DAPI- and PECy7-conjugated CD4+ cells. An LSR II (BD Biosciences) and FlowJo software (Tree Star) were used for flow cytometry. Keywords: NIH Roadmap, MLPCN, MLI, MLSMR, qHTS, NCGC, qHTS, nuclear hormone receptor, retinoic acid-related orphan receptor, ROR gamma
row,Compound,Potency
1,COc1ccc(C(CC(=O)N2CCCC(C)C2)c2c(O)cc(OC)cc2OC)c(OC)c1 (stereo not given),inactive
2,COc1cc(OC)c(C(CC(=O)N2CC(C)CC(C)C2)c2ccc3c(c2)OCO3)c(OC)c1 (stereo not given),800 nM (active)
3,COc1cc(O)c(C(CC(=O)N2CCCC(C)C2)c2cccs2)c(OC)c1 (stereo not given),6000 nM (active)
4,COc1ccc(C(CC(=O)N2CCCC(C)C2)c2c(O)cc(OC)cc2OC)cc1 (stereo not given),5000 nM (active)
5,COc1cc(O)c(C(CC(=O)N2CCCC(C)C2)c2ccc(C)cc2)c(OC)c1 (stereo not given),4000 nM (active)
6,COc1cc(O)c(C(CC(=O)N2CC(C)CC(C)C2)c2ccc3c(c2)OCCO3)c(OC)c1 (stereo not given),300 nM (active)
7,COc1cc(OC)c(C(CC(=O)N2CC(C)CC(C)C2)c2ccc3c(c2)OCO3)c(OCC#N)c1 (stereo not given),3000 nM (active)
8,COc1cc(O)c(C(CC(=O)N2CCCC(C)C2)c2ccccc2C)c(OC)c1 (stereo not given),inactive
9,COc1cc(O)c(C(CC(=O)N2CCCC(C)C2)c2ccccc2)c(OC)c1 (stereo not given),inactive
10,COc1cc(O)c(C(CC(=O)N2CCCC(C(F)(F)F)C2)c2ccc3c(c2)OCO3)c(OC)c1 (stereo not given),7000 nM (active)
11,COc1ccc(C(CC(=O)N2CCCC(C)C2)c2ccc3c(c2)OCO3)c(O)c1 (stereo not given),inactive
12,COc1ccc(C(CC(=O)N2CC(C)CC(C)C2)c2c(O)cc(OC)cc2OC)cc1 (stereo not given),400 nM (active)
13,COc1cc(O)c(C(CC(=O)N2CCC(C)CC2)c2ccc3c(c2)OCO3)c(OC)c1 (stereo not given),inactive
14,COc1cc(O)c(C(CC(=O)N2CC(C)CC(C)C2)c2ccc3c(c2)OCO3)c(OC)c1 (stereo not given),500 nM (active) and 700 nM (active)
15,COc1cc(O)c(C(CC(=O)N2CC(C)CC(C)C2)c2ccc(C)cc2)c(OC)c1 (stereo not given),500 nM (active)
16,COCOc1cc(OC)cc(OC)c1C(CC(=O)N1CC(C)CC(C)C1)c1ccc2c(c1)OCO2 (stereo not given),1000 nM (active)
17,COc1cc(O)c(C(CC(=O)N2CC(C)NC(C)C2)c2ccc3c(c2)OCO3)c(OC)c1 (stereo not given),inactive
18,COc1cc(O)c(C(CC(=O)N2CC(C)CC(C)C2)c2ccc(O)cc2)c(OC)c1 (stereo not given),300 nM (active)
19,COc1cccc(O)c1C(CC(=O)N1CCCC(C)C1)c1ccc2c(c1)OCO2 (stereo not given),inactive
20,COc1cc(O)c(C(CC(=O)N2C[C@H](C)C[C@H](C)C2)c2ccc3c(c2)OCO3)c(OC)c1 (stereo not given in full),400 nM (active)
21,COc1cc(O)c(C(CC(=O)N2CC(C)CC(C)C2)c2ccc(N(C)C)cc2)c(OC)c1 (stereo not given),400 nM (active)
22,COc1cc(O)c(C(CC(=O)N2CC(C)OC(C)C2)c2ccc3c(c2)OCO3)c(OC)c1 (stereo not given),800 nM (active)
23,COc1cc(O)c(C(CC(=O)N2CCCC(C)(C)C2)c2ccc3c(c2)OCO3)c(OC)c1 (stereo not given),6000 nM (active)
24,COc1cc(OC)c(C(CC(=O)N2CC(C)CC(C)C2)c2ccc3c(c2)OCO3)c(OCC(N)=O)c1 (stereo not given),inactive
25,COc1cc(OC)c(C(CC(=O)N2CCCC(C)C2)c2ccc3c(c2)OCO3)c(OC)c1 (stereo not given),2000 nM (active)
